“And” between values parts separate entries of the source, which are not always exact repeats. Identical values can stand only once. Inconclusive results are not listed. Some structures have more than one record in an assay (separate samples or runs), and their calls can disagree. The source made the active and inactive calls. The calls were made as follows: active = hit-call score of the fitted dose curve at least 0.9, where 1 is the maximum; inconclusive = response in the unintended direction; inactive = score below 0.9.

The target in assay [1] is Estrogen receptor (Homo sapiens) (UniProt P03372). Briefly: NVS_NR_hER: NovaScreen (NVS) Nuclear Receptor Binding Assay for human Estrogen Receptor (ER) (AID 2283348). The gist of the method: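 Scintillation signal from bound radioligand was measured 18 hours after chemical addition to cell-free MCF7 protein extracts, with DMSO as baseline. Activity was scored as signal loss; compounds ran first at 25 uM in duplicate.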

A short description of assay [2]: TOX21_p53_BLA_p2_viability: Viability Assessment in the Tox21 HCT-116 p53 Agonism Beta-lactamase Assay, Phase 2 (AID 2283591).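 Also: compound exposure lasted 16 h at 37 °C; actives lower the ATP signal meaning cytotoxicity.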 The gist of the method: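 Cytotoxicity readout: CellTiter-Glo ATP luminescence, 30 min at room temperature, after the beta-lactamase read. Cells were HCT116 exposed 16 h at 37C to compounds pin-transferred at 217-fold dilution from DMSO stocks.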

Assay [3] concerns the target Cellular tumor antigen p53 (Homo sapiens) (UniProt P04637). Kind of assay: TOX21_p53_BLA_p2_ratio: Tox21 HCT-116 p53 Agonism Beta-lactamase Assay, Ratio, Phase 2 (AID 2283592). The gist of the method:
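In this cell-based reporter format, HCT116 cells were dosed with chemicals delivered from DMSO by 217-fold dilution and incubated 16 h at 37C. Emission at 460 and 530 nm after 2 h CCF4-AM loading provided the ratio, fitted upward versus DMSO.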

The target is the same in assay [4]. Kind of assay: TOX21_p53_BLA_p3_ratio: Tox21 HCT-116 p53 Agonism Beta-lactamase Assay, Ratio, Phase 3 (AID 2283596). The gist of the method:
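HCT116 p53-bla cells (4000/well) given compound in DMSO (217-fold dilution) after 5 h, incubated 16 h at 37C. CCF4-AM substrate 2 h at room temperature; 460/530 nm emission ratio, gain fitted against DMSO.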

The nature of assay [5]: TOX21_p53_BLA_p4_viability: Viability Assessment in the Tox21 HCT-116 p53 Agonism Beta-lactamase Assay, Phase 4 (AID 2283597).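 Also: hits lower the luminescence signal meaning cytotoxicity.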 In short, it runs like this: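 We seeded HCT116 p53 reporter cells at 4000/well and waited 5 h. We then added compounds in DMSO at a 217-fold dilution and incubated for 16 h. Viability was read as CellTiter-Glo luminescence after 30 min at RT.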
The target in assay [6] is Cellular tumor antigen p53 (Homo sapiens) (UniProt P04637). Kind of assay: TOX21_p53_BLA_p5_ratio: Tox21 HCT-116 p53 Agonism Beta-lactamase Assay, Ratio, Phase 5 (AID 2283599). In short, it runs like this:
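Beta-lactamase reporter ratio (blue 460 nm over green 530 nm, 405 nm excitation) after 2 h CCF4-AM loading, in HCT-116 cells exposed 16 h at 37 C to compounds pinned at 217-fold dilution. Increases relative to DMSO baseline scored.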

Assay [7] is described as follows: TOX21_p53_BLA_p5_viability: Viability Assessment in the Tox21 HCT-116 p53 Agonism Beta-lactamase Assay, Phase 5 (AID 2283600). The gist of the method: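 Compounds, pinned from DMSO at 217-fold dilution, were left on the cells for 16 h. The viability endpoint was ATP content measured by CellTiter-Glo luminescence, where falling signal reflects cytotoxicity.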
In assay [8] the target is Cellular tumor antigen p53 (Homo sapiens) (UniProt P04637). Briefly: TOX21_p53_BLA_p4_ratio: Tox21 HCT-116 p53 Agonism Beta-lactamase Assay, Ratio, Phase 4 (AID 2283601). The gist of the method: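 Signal is the blue/green (460nm/530nm) ratio of cleaved versus uncleaved CCF4-AM substrate, read after 2 h substrate loading. Cells were HCT116 carrying the p53-responsive beta-lactamase reporter, dosed 16 h at 37C, 5% CO2; CellTiter-Glo measured in parallel.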

Assay [9] is described as follows: TOX21_p53_BLA_p3_viability: Viability Assessment in the Tox21 HCT-116 p53 Agonism Beta-lactamase Assay, Phase 3 (AID 2283593).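 Also: cells exposed to compound for 16 h before reading.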 The gist of the method: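 Cellular ATP was quantified by CellTiter-Glo luminescence, read after 30 min at room temperature. Beforehand, HCT116 cells (4000/well) received compound 5 h post-seeding, 217-fold diluted from DMSO, then incubated 16 h at 37C.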

Sequence of Cellular tumor antigen p53 (Homo sapiens) (P04637 whole entry, looked up): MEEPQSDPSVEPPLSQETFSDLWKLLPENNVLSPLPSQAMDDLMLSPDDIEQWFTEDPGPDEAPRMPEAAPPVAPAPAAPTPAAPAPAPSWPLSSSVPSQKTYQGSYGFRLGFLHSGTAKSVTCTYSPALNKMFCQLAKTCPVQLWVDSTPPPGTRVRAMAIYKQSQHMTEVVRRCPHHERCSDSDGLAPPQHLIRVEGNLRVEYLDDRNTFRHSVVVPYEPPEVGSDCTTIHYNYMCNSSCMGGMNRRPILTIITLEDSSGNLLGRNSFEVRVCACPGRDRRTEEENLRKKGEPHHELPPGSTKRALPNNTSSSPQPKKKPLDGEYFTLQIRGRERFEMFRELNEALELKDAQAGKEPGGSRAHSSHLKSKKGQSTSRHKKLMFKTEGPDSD
Sequence of Estrogen receptor (Homo sapiens) (P03372 whole entry, looked up): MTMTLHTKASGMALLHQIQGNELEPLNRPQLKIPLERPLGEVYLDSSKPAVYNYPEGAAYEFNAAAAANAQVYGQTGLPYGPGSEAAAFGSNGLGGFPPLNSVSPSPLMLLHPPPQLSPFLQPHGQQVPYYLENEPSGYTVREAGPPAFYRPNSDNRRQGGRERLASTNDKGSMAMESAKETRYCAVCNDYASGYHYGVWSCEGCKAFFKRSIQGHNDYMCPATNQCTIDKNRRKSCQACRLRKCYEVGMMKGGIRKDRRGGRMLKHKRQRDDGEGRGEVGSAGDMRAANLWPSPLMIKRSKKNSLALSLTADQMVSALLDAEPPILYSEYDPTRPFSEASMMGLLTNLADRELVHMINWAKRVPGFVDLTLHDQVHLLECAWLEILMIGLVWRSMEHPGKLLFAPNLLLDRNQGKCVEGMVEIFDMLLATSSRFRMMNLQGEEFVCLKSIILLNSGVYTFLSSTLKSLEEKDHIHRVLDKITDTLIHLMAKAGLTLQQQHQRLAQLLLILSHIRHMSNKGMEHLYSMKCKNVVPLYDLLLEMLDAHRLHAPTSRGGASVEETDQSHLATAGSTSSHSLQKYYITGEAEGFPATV

In the case of `CCCCCCCCOCCCN`, the call in assay [1], in [2], in assay [3], in assay [4], in assay [5] and in assay [6] was inactive. Besides, the outcome in assay [7] and in assay [8] was inactive.

`CC1=C(/C=C/C(C)=C/C=C/C(C)=C/C(=O)Nc2ccc(O)cc2)C(C)(C)CCC1`: the AC50 in assay [2] is 44.5 µM (active); in [3], 62.4 µM (active); in assay [9] it was 62.5 µM (active); in assay [4] it was 74.6 µM (active); in assay [5], 53.7 µM (active) and 35 µM (active); in assay [6] it was 73.6 µM (active) and 37.7 µM (active). For the same molecule, the AC50 in assay [7] is 43.7 µM (active) and 37.9 µM (active); in assay [8] it was 72.5 µM (active) and 36.6 µM (active). Also, the call in assay [2], in assay [3], in assay [9] and in [4] was inactive.

With `CCCCCCCCCCCCCCCCCCOCC(COP(=O)([O-])OCC[N+](C)(C)C)OC` (stereo not drawn), the results for the AC50 in [2] and in assay [3] were 36.3 µM (active) and 43.6 µM (active), respectively.

On to `CC(=O)O[C@]1(C(C)=O)CC[C@H]2[C@@H]3C=C(Cl)C4=CC(=O)CC[C@]4(C)[C@H]3CC[C@@]21C`, for which the molecule was classed as inactive in assay [2], in assay [3], in assay [9], in assay [4], in [5] and in assay [6]. Further, the molecule was classed as inactive in assay [7] and in assay [8]. In addition, the AC50 in assay [3] is 43.1 µM (active); in assay [4], 72.5 µM (active); in assay [5], 21.8 µM (active); in assay [8] it was 38 µM (active).

With `CC(C)(C)c1ccc(C(O)CCCN2CCC(C(O)(c3ccccc3)c3ccccc3)CC2)cc1` (stereo not drawn), the AC50 in assay [2] is 34.4 µM (active); in assay [3], 42.7 µM (active); in assay [9], 37.9 µM (active) and 31.8 µM (active); in assay [4], 43.3 µM (active) and 39.2 µM (active); in assay [5], 32.4 µM (active); in assay [8] it was 42.2 µM (active). Further, the call in [2], in assay [5], in assay [6], in assay [7] and in assay [8] was inactive.

Turning to `O=[Se](O)O`, the AC50 is 7.1 µM (active) in assay [2]; 1.79 µM (active) in [3]; 13.3 µM (active) in assay [9]; 0.548 µM (active) in [4]; 26 µM (active) in assay [5]; 2.46 µM (active) in [6]. In addition, in [8], the AC50 is 4.23 µM (active). In addition, the result in assay [2], in assay [3], in assay [9], in assay [4], in [5] and in assay [6] was inactive. Moreover, the molecule was called inactive in assay [7] and in assay [8].

`O=C(OCCOCCO)c1ccccc1Nc1cccc(C(F)(F)F)c1`: the result in assay [2] and in [3] was inactive.

Turning to `Oc1c(I)cc(Cl)c2cccnc12`, the AC50 in [2] is 8.67 µM (active); in [3], 7.99 µM (active); in assay [9] it was 12.7 µM (active); in assay [5], 4.52 µM (active) and 18.6 µM (active); in [6], 7.84 µM (active). The molecule was classed as inactive in [2], in assay [3], in assay [9], in assay [4], in [6] and in [7]. Also, the result in assay [8] was inactive.

In the case of `COc1ccc2cc3[n+](cc2c1OC)CCc1cc2c(cc1-3)OCO2`, the AC50 in assay [2] was 20.8 µM (active); in assay [3], 4.58 µM (active); in assay [9] it was 41.2 µM (active); in assay [5], 28.5 µM (active); in assay [6], 66.7 µM (active); in assay [8], 53.1 µM (active). Besides, the outcome in [2], in assay [3], in assay [9], in [4], in assay [5] and in assay [6] was inactive. The molecule was classed as inactive in [7] and in [8].

Source of the values: PubChem BioAssay (EPA / NIEHS).
